# Results taken from PubChem BioAssay (NCI).
# This is part of a sample that, as a whole, favours compounds with a hit. Of some 83,000 tested, about 20% had one in any assay.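 A percent growth of 40 corresponds to 60% growth inhibition; 0 means no net growth; -100 means all cells died. Active threshold: below 10.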 Calls of active or inactive are those of the source.
# Tested on: MDA-MB-468 breast
# Test: NCI-60 one-dose screen, 48 h (100 = growth as untreated, 0 = no growth, -100 = all killed)
# Conditions: 10 µM unless noted
row,Compound,growth
1,O=C1c2ccc3c4c(ccc(c24)C(=O)N1CCCNCc1ccccc1)C(=O)N(CCCNCc1ccccc1)C3=O,-95.5% (active)
2,O=C(CC1Sc2ccccc2NC1=O)NNc1ccc(F)cc1 (stereo not given),92.7% (inactive)
3,COc1ccc(/C(C)=C(\c2ccc(Cl)cc2)c2ccc(OCCCN(C)C)cc2)cc1F,75.7% (inactive)
4,N#CC1(C#N)C2=C(CCCC2)NC(c2c(F)cccc2Cl)C1(C#N)C#N (stereo not given),53% (inactive)
5,COc1ccc(CC(C#N)c2ccc(Cl)cc2)cc1 (stereo not given),24% (inactive)
6,C#CCNC(=O)[C@]1(C)CCC[C@@]2(C)[C@H]1CC=C1C=C(C(C)C)CC[C@@H]12,101% (inactive)
7,Nc1c(C(=O)Nc2cccc3ccccc23)sc2nc3c(cc12)C(=O)CCC3,50% (inactive)
8,O=[N+]([O-])c1ccc(N=Nc2c(Cl)cc(O)cc2Cl)cc1,-11.7% (active)
9,COc1ccc(CCO)cc1,101% (inactive)
10,COc1cc2cc3c(=O)n4c(cc5cc(OC)ncc54)c(=O)n3c2cn1,102% (inactive)
11,COc1cc(Cc2cc(OC)c(O)c(OC)c2)cc(OC)c1O,65.2% (inactive)
12,COc1ccc(Oc2nc(Nc3ccc(N4CCOCC4)cc3)ncc2NC(=O)Nc2cccc(OC)c2)cc1,90.1% (inactive)
13,O=S(=O)(NC1c2ccccc2C[C@H]1O)c1ccc(Cl)cc1Cl (stereo not given in full),85.7% (inactive)
14,N#Cc1ccc(NC(=O)c2ccc3cccnc3c2O)cc1,1.27% (active)
15,C=C=COc1cccc(/C(N)=N/C(N)=N/c2nc3ccccc3s2)c1,102% (inactive)
16,COc1ccc(OCC(=O)OC(C)C)cc1,84.3% (inactive)
17,O=c1ccc2nc(-c3ccccn3)nn(-c3ccccc3)c-2c1,-32.1% (active)
18,Cc1ccc2nc(-c3ccc(-n4on4-c4ccc(/C=C/c5ccc(-n6on6-c6ccc(-c7nc8ccc(C)cc8s7)cc6)cc5S(=O)(=O)O)c(S(=O)(=O)O)c4)cc3)sc2c1,114% (inactive)
19,COc1cc2c(cc1OC)CC[N+](CCC[N+](C)(C)C)=C2,103% (inactive)
20,Cc1cc2nc3c4ccc(Br)cc4n(CCN(C)C)c3nc2cc1C,-6.68% (active)

row,Compound,growth
1,Cc1nc(NC(=O)NC2CCCCC2)sc1C(=O)NN,97.3% (inactive)
2,O=S(=O)(NCCCNc1nccc(-c2c(-c3ccc(F)c(O)c3)nc3sccn23)n1)c1ccc(Cl)cc1,82.8% (inactive)
3,COc1cccc2c1C(=O)c1c(O)c3c(c(O)c1C2=O)C[C@@](O)(/C(C)=N/NC(=O)c1ccc(Cl)cc1)C[C@@H]3OC1CC(N)C(O)C(C)O1 (stereo not given in full),-65.1% (active)
4,COc1ccc(-c2nnc(SCC(=O)Nc3ccc(C(=O)/C=C/c4ccccc4)cc3)n2-c2ccccc2)cc1OC,94.8% (inactive)
5,O=[N+]([O-])/C(=C\c1ccco1)c1ccccc1Cl,55.7% (inactive)
6,Cc1nn(-c2ccccc2)c2c1C(c1ccc([N+](=O)[O-])cc1)C(C#N)=C(N)O2 (stereo not given),108% (inactive)
7,Cc1ccc(-c2cc3nc(C(Cl)Cl)nc(-c4ccc(S(=O)(=O)N(C)C)cc4)n3n2)cc1,82% (inactive)
8,Cc1ccc2nc(-c3ccc(OCC(=O)N=Nc4c(O)[nH]c5ccccc45)cc3)[nH]c2c1,60.6% (inactive)
9,C=CCCCCCCCCC(=O)[O][Sn]([CH2]CCC)([CH2]CCC)[CH2]CCC,-85.6% (active)
10,CC1(C)CN(CCNc2nccc(-c3c(-c4cccc(O)c4)nc4sccn34)n2)S(=O)(=O)N1,81% (inactive)
11,COc1cccc(Nc2ncnn3ccc(CN4CC[C@@H](N)[C@H](O)C4)c23)c1,-42.4% (active)
12,COc1ccc(C)c2sc(N(Cc3cccnc3)C(=O)c3ccc(C#N)cc3)nc12,-13.4% (active)
13,COC(=O)[C@H](Cc1cn(C)cn1)NC(=O)[C@H](CC(=O)OCc1ccccc1)NC(=O)Nc1cc(C(F)(F)F)cc(C(F)(F)F)c1,-74.2% [100 µM] (active)
14,COC(=O)Nc1nc2ccc(C3(c4ccc(F)cc4)OCCO3)cc2[nH]1,23.3% (inactive)
15,CC(C)(C)c1ccc(CC(=O)Nc2sc3c(c2C(N)=O)CCC(=O)C3)cc1,-13.9% (active)
16,Cc1nc2c3c(-c4ccccc4)c(-c4ccccc4)oc3ncn2n1,93.9% (inactive)
17,c1ccc(Nc2nc(Nc3ccccc3)nc(Nc3ccccc3)n2)cc1,93.8% (inactive)
18,COCCCNc1nc(NC(=O)c2cc(Br)cc(C(F)(F)F)c2)cc(-c2cccnc2)n1,82.8% (inactive)
19,Nc1ccn(C2OC(CO)C(O)C2F)c(=O)n1 (stereo not given),96.3% (inactive)
20,CCOC(=O)Nc1ccc(-c2nc(-c3cccc(OCCN4CCOCC4)c3)c(-c3ccnc(Br)c3)[nH]2)cc1,33.9% (inactive)
